Screens as filed in PubChem BioAssay.
Compounds with a hit are over-represented: about 8% of the library has one in this group of screens.
KB-3-1 cytotox = qHTS assay for MDR1-selective chemotherapeutics: Primary screen using the parental adenocarcinoma cell KB-3-1; KB-3-1 viability, CellTiter-Glo ATP luminescence, 72 h; Potency, µM (titrated, usually from 46.1 µM), hits mostly cytotoxic; 1.4% of 400,000 active; AID 1347075, 2019; note: % is set by controls: 0 for no effect and ±100 for the full control effect; nearly all actives have a fitted effect of over 60% in size
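Cytotoxicity in the drug-sensitive parental line KB-3-1 was scored as loss of CellTiter-Glo luminescence following 72 h incubation with compound. Values come from curve fitting of normalized concentration-response data.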
MCF10A rerep = A quantitative high throughput screen for small molecules that induce DNA re-replication in MCF 10a normal breast cells; MCF 10A DNA re-replication, Hoechst nuclear intensity, 48 h; Potency, µM (series often up to 46.1 µM), inactives show at the highest dose activity, positive = re-replication, usual class: activators; 2.9% of 350,000 active; AID 624296, 2012; note: % of control where 0% means no effect; nearly all actives have a fitted effect of over 50% in size
HT1080 IDH1KD tx = qHTS for induction of synthetic lethality in tumor cells producing 2HG: qHTS for the HT-1080-IDH1KD cell line; HT-1080 IDH1 knockdown viability, ATP luminescence, 48 h; Potency, µM (top dose mostly 46.1 µM), for the others: top-dose activity, negative = toxicity, hits mostly cytotoxic; 2% of 360,000 active; AID 686971, 2013;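 note: 0% = DMSO wells and -100% = cell-free medium wells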
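Cytotoxicity counter-line: IDH1KD HT-1080, 48 h, CellTiter-Glo. Curves classed by r2, magnitude and activity.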
HT1080-NT tox = qHTS for induction of synthetic lethality in tumor cells producing 2HG: qHTS for the HT-1080-NT fibrosarcoma cell line; HT-1080-NT fibrosarcoma viability, CellTiter-Glo ATP luminescence, 48 h; Potency, µM (highest dose often 46.1 µM), inactives show at the highest dose activity, negative = less viability, hits mostly cytotoxic; 1.6% of 360,000 active;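 note: NT is the 2HG producing partner of a matched IDH1 knockdown line; 0% = DMSO-treated cells and -100% = media-only wells without cells; nearly all actives have a fitted effect of over 55% in size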
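Read-out is CellTiter-Glo luminescence after 10 minutes at room temperature, following 48 hours' compound treatment of HT-1080-NT cells (750 cells/well, RPMI, 5% FBS, 37 degrees C).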
KB-V1 cytotox = qHTS assay for MDR1-selective chemotherapeutics: Primary screen using the drug-selected MDR subline cells KB-V1; KB-V1 MDR cells viability, CellTiter-Glo, 72 h; Potency, µM (top dose mostly 46.1 µM), most hits filed as cytotoxic; 3.4% of 400,000 active; AID 1347076, 2019; note: % is set by controls: 0 for no effect and ±100 for the full control effect; nearly all actives have a fitted effect of over 60% in size
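Compound-treated KB-V1 multidrug-resistant cells, 72 h, 37 degrees C; viability by CellTiter-Glo. Fitted qHTS curves give the values.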
SW480 rereplic = A quantitative high throughput screen for small molecules that induce DNA re-replication in SW480 colon adenocarcinoma cells | 1.8% of 340,000 active | AID 624297, 2012 | SW480 DNA re-replication, Hoechst DNA content imaging, 48 h | Potency, µM (series often up to 46.1 µM), for the others: at the highest dose re-replication activation, actives largely listed as activators; note: % of control where 0% means no effect; nearly all actives have a fitted effect of over 55% in size
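Compounds, transferred as 23 nL by pin tool, were incubated with cells for 48 hr; DNA content per nucleus was then quantified by Hoechst staining and fluorescence plate imaging.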
* marks the source's active call; other numbers are inactive results; i = inactive; ? = inconclusive; . = no result shown; ! = not active in a repeat; [ ] = another dose, or the depositor's remark. Calls come from the whole dose curve; as a rule, active = well fitted curve in the direction sought with a large enough effect; inconclusive = small, poorly fitted or top-dose-only effect, or another doubt; inactive = no such curve, though single readings can be large; an effect the other way counts as inactive or inconclusive. Potency is the fitted concentration of half-maximal effect.

SMILES | KB-3-1 cytotox | MCF10A rerep | HT1080 IDH1KD tx | HT1080-NT tox | KB-V1 cytotox | SW480 rereplic
CCc1cccc(CC)c1NC(=O)CCCSc1nc2ccccc2s1 | ? | 15% | -22% | -3% | 12µM* | .
Cc1cccc(C)c1OCC(=O)Nc1oc(-c2ccccc2)c(-c2ccccc2)c1C#N | ? | ? | -20% | ? | 16µM* | -70%
Cc1cc(C)c(S(=O)(=O)NCC(c2ccco2)N2CCOCC2)c(C)c1 (stereo not drawn) | i | . | . | . | i | .
Cn1cc(C(=O)NC2CCCCC2)c(=O)c2cc(S(=O)(=O)N3CCCC3)ccc21 | i | -2% | 13% | 0% | 9.2µM* | -2%
N#C/C(=C\c1c(Oc2ccc(F)cc2)nc2ccccn2c1=O)c1nc2ccccc2s1 | i | . | . | . | i | .
Oc1ccc(NC(=S)N=Nc2c(O)[nH]c3ccc(Br)cc23)cc1 | i | ? | 21µM* | ? | ? | ?
Cc1cccc(NC(=S)N=Nc2c(O)n(C)c3ccc(S(=O)(=O)N4CCOCC4)cc23)c1 | ? | 20% | -26% | -7% | 0.73µM* | ?
Cc1ccc(C(=O)CCS(=O)(=O)c2ccc(F)cc2)cc1 | ? | ? | -15% | 1% | i | ?
Cc1ccsc1C1Nc2ccccc2C(=O)N1O (stereo not drawn) | i | 1% | -1% | -3% | ? | 16µM*
CC(C)[C@H](N)c1nnc2n1N=C(c1ccc(Cl)cc1)CS2 | i | -9% | 0% | 3% | i | -22%
Cc1ccc(S(=O)(=O)N2CCN(C(=O)COC(=O)CCOc3ccc(C(C)(C)C)cc3)CC2)cc1 | i | 4% | -7% | -5% | i | 18µM*
O=C(CSCc1nc2ccccc2[nH]1)Nc1ccc2ccccc2c1 | i | 14% | -29% | -2% | i | -3%
COc1ccc2cc(Br)ccc2c1CC(=O)NC1CC(C)(C)NC(C)(C)C1 | i | 10% | 16µM* | ? | ? | ?
Cc1c(C(=O)Nc2cccc(C(F)(F)F)c2)sc2nc3n(c(=O)c12)CCC3 | ? | . | . | . | i | .
CCCn1c(=O)c2ccccc2n2c(SCC(N)=O)nnc12 | i | 0% | 1% | -1% | i | 18%
Cc1occc1-c1nnc(SCC(=O)Nc2nc(C(C)(C)C)cs2)o1 | i | 15µM* | ? | ? | ? | ?
COc1ccccc1NC(=O)c1cccc(S(=O)(=O)N2CCN(Cc3ccccc3)CC2)c1 | i | 0% | -1% | -2% | i | -91%
Cc1cccc(C(=O)N[C@H](C(=O)Nc2nc3ccccc3[nH]2)C(C)C)c1 | 5.2µM* | 5.8µM* | 5.8µM* | 5.8µM* | ? | 5.8µM*
NC(=O)N1CCN(CCCN2c3ccccc3Sc3cc(Cl)ccc32)CC1 | i | . | ? | ? | i | .
CCOC(=O)c1cnn2c(C(F)(F)F)cc(-c3ccco3)nc12 | i | 0% | 0% | -1% | i | 16%
CCc1cc2cc(C)cc(C)c2nc1SCC(=O)N1CCN(C(=O)c2ccco2)CC1 | ? | ? | -1%[9.24 µM] | 0% | 23µM* | -1%
Cc1ccc(C(C(=O)NC2CCCCC2)N(Cc2ccco2)C(=O)Cc2c[nH]c3ccccc23)o1 (stereo not drawn) | i | ? | -19% | -16% | 10µM* | 12%
O=C(C[N+]12CN3CN(CN(C3)C1)C2)c1ccc(O)c(O)c1 | i | . | . | . | i | .
COc1ccc(COC(=O)C2=C(C)NC(=O)NC2c2cccc(OC)c2OC)cc1 (stereo not drawn) | i | -3% | -12% | 7% | i | 29%
O=C(Cn1ncc(Cl)c(Cl)c1=O)NC1CCCCC1 | ? | 1.3µM* | 15µM* | 13µM* | i | 1.3µM*
CCn1c(=O)n(CC)c2cc(N3CCCCC3)c(NC(=O)Nc3ccccc3Cl)cc21 | i | . | . | . | i | .
